# PubChem BioAssay (NCI)
# The panel holds about 83,000 compounds, 20% with a hit somewhere; the sample as a whole holds those more often.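 The endpoint reported here, percent growth, reads 100 for growth as untreated, 0 for no net growth and -100 for all cells dead.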 Activity calls are given as the source filed them. How the source made its calls: active means growth percent below 10; inactive means the rest.
# Experiments:
# Assay in all cases: NCI-60 one-dose screen, 48 h (100 = growth as untreated, 0 = no growth, -100 = all killed)
# Conditions in all cases: 10 µM unless noted
# SK-MEL-2 melanoma = system: SK-MEL-2 melanoma
# EKVX NSCLC = system: EKVX NSCLC
# SN12C renal = system: SN12C renal
# UO-31 renal = system: UO-31 renal
# TK-10 renal = system: TK-10 renal
# ACHN renal = system: ACHN renal
# A498 renal = system: A498 renal
# CCRF-CEM leukemia = system: CCRF-CEM leukemia
# MOLT-4 leukemia = system: MOLT-4 leukemia
# SR leukemia = system: SR leukemia
SMILES,growth (SK-MEL-2 melanoma),growth (EKVX NSCLC),growth (SN12C renal),growth (UO-31 renal),growth (TK-10 renal),growth (ACHN renal),growth (A498 renal),growth (CCRF-CEM leukemia),growth (MOLT-4 leukemia),growth (SR leukemia)
Cc1nc2sc(C(=O)Nc3cccc(Cl)c3C)c(N)c2cc1C(C)O (stereo not given),24.2% (inactive),54.5% (inactive),33.5% (inactive),48.7% (inactive),46.3% (inactive),35.7% (inactive),8.96% (active),14.2% (inactive),13% (inactive),12% (inactive)
O=C1NCc2ccc3c(-c4cccc(Cl)c4)c[nH]c3c21,38.6% (inactive),28.7% (inactive),36.8% (inactive),44.8% (inactive),46.2% (inactive),48.4% (inactive),24.7% (inactive),17.4% (inactive),18.1% (inactive),20.4% (inactive)
CC(=O)ON1CCCC(P(=O)(OCOC(=O)C(C)(C)C)OCOC(=O)C(C)(C)C)C1=O (stereo not given),9.04% (active),9.78% (active),-1.1% (active),-8.25% (active),1.68% (active),6.57% (active),-8.06% (active),-7.6% (active),-25.4% (active),-22.3% (active)
N#Cc1ccc(N2Cc3cc(Cl)ccc3OC3=C2C(=O)N(Cc2ccccc2)C3=O)cc1,-38.7% (active),43.8% (inactive),-39.5% (active),-90.5% (active),-66.3% (active),-85.6% (active),129% (inactive),-9.47% (active),-24.7% (active),-25.7% (active)
O=C(Nc1ccccc1)NS(=O)(=O)c1c[nH]c(=S)[nH]c1=O,91.5% (inactive),99.6% (inactive),103% (inactive),89.3% (inactive),97.6% (inactive),108% (inactive),112% (inactive),113% (inactive),90.8% (inactive),87.3% (inactive)
C=C1C(=O)O[C@H]2[C@H]1CC/C(COC(=O)CCCCCCC(=O)OC/C1=C/CC[C@@]3(C)O[C@H]3[C@H]3OC(=O)C(=C)[C@@H]3CC1)=C\CC[C@@]1(C)O[C@@H]21,84.6% (inactive),24.6% (inactive),6.29% (active),-21.8% (active),-5.79% (active),-38.6% (active),96.3% (inactive),4.54% (active),2.4% (active),-2.74% (active)
O=C(CCCC(=O)Nc1ccc(-n2nnc3cc(Cl)c(Cl)cc32)cc1)Nc1ccc(-n2nnc3cc(Cl)c(Cl)cc32)cc1,53.8% (inactive),64.4% (inactive),40.5% (inactive),79.8% (inactive),84% (inactive),66.2% (inactive),36.5% (inactive),77.6% (inactive),91.1% (inactive),51.2% (inactive)
C=CCn1c(SCC(=O)Nc2ccc(C(=O)/C=C/c3cc(OC)c(OC)c(OC)c3)cc2)nnc1-c1ccc(Cl)cc1,26.3% (inactive),21.6% (inactive),27.9% (inactive),26.5% (inactive),35.9% (inactive),37.4% (inactive),15.6% (inactive),6.62% (active),7.87% (active),3.83% (active)
CC(=O)O[C@@H]1C[C@]2(C)[C@H]3[C@H](O)C[C@@H]4C5=CC(C)(C)CC[C@]5(C)CC[C@@]4(C)[C@]3(C)CC[C@H]2C(C)(C)[C@H]1O,107% (inactive),96.5% (inactive),99.9% (inactive),84.1% (inactive),104% (inactive),102% (inactive),119% (inactive),106% (inactive),87.1% (inactive),87.1% (inactive)
N#CCNc1ccc(C(=O)O)cc1,108% (inactive),104% (inactive),103% (inactive),101% (inactive),97.4% (inactive),111% (inactive),106% (inactive),99.3% (inactive),96.3% (inactive),99.2% (inactive)
COc1ccc(/C=C(/C(=O)N2CCN(Cc3ccccc3)CC2)c2cc(OC)c(OC)c(OC)c2)cc1O,73.6% (inactive),87.2% (inactive),91.2% (inactive),62.5% (inactive),88.5% (inactive),67.2% (inactive),54.9% (inactive),64.9% (inactive),72.1% (inactive),28% (inactive)
CCc1ccc(OCc2ccccc2C(=O)Nc2ccc3nc(C)cc(N)c3c2)cc1,-83.1% (active),-56.2% (active),-79.7% (active),-98.5% (active),-93.5% (active),-100% (active),-94.3% (active),-53.4% (active),-74.4% (active),-61.2% (active)
C1=CC2=CC=C3C=CC=C4C(c5nc6c7ccccc7c7ccccc7c6[nH]5)=CC(=C1)C2C34 (stereo not given),123% (inactive),93.5% (inactive),94.6% (inactive),62.8% (inactive),127% (inactive),89.6% (inactive),63.7% (inactive),89.7% (inactive),73.3% (inactive),76.3% (inactive)
O=C(Nc1ccc(N=Cc2ccccc2O)cc1)NC1C=c2ccccc2=CC1 (stereo not given),102% (inactive),106% (inactive),102% (inactive),81.9% (inactive),111% (inactive),102% (inactive),83.5% (inactive),81% (inactive),93% (inactive),95.1% (inactive)
O=C(O)C(C(=O)O)c1cccc2ccccc12,95.2% (inactive),108% (inactive),100% (inactive),88.5% (inactive),89.3% (inactive),105% (inactive),85.6% (inactive),92.2% (inactive),94.4% (inactive),90.6% (inactive)
C#C[C@@]1(O)[C@@H](CO)O[C@@H](n2cc(Cl)c3c(N)ccnc32)[C@@H]1O,76.9% (inactive),89.7% (inactive),78.8% (inactive),72.2% (inactive),122% (inactive),64.8% (inactive),87.7% (inactive),58.4% (inactive),45.6% (inactive),68.9% (inactive)
COc1ccc(C(=O)c2cc(OC)c(OC)c(OC)c2)cc1OC(=O)CCl,26.1% (inactive),70.2% (inactive),32% (inactive),44.8% (inactive),63.6% (inactive),40.2% (inactive),59.3% (inactive),14.9% (inactive),18.4% (inactive),13.4% (inactive)
CN(C)c1ccc(-c2ccc3[nH]c(=O)nc(-c4ccc(F)cc4)c3c2)cn1,30.8% (inactive),55.9% (inactive),45.3% (inactive),52.9% (inactive),73.7% (inactive),52.3% (inactive),18.5% (inactive),12% (inactive),28.1% (inactive),18.3% (inactive)
CC1=C(CCCOC(=O)NCCCl)C2=C(C)C3(CC3)[C@@](C)(O)C(=O)C2=C1,14.5% (inactive),54.3% (inactive),45.7% (inactive),-42.1% (active),9.96% (active),5.75% (active),-9.87% (active),79.9% (inactive),70.4% (inactive),82.9% (inactive)
CC(C)Cc1cc(CNC(=O)C2[C@H]3CN(C(=O)c4ccccc4)C[C@@H]23)nn1-c1ccccc1 (stereo not given in full),83.8% (inactive),92.8% (inactive),99.1% (inactive),74.9% (inactive),73.2% (inactive),92.2% (inactive),96.6% (inactive),89.7% (inactive),80.6% (inactive),90.4% (inactive)
COc1ccc(-n2cc(-c3ccc(Cl)c(Cl)c3)[nH]c2=O)cc1OC,97.7% (inactive),93.6% (inactive),102% (inactive),95% (inactive),96.6% (inactive),105% (inactive),79.3% (inactive),3.68% (active),144% (inactive),40.1% (inactive)
COc1cc(C2=NN(C(C)=O)C(c3cccc(Nc4ccnc5cc(C(F)(F)F)ccc45)c3)C2)cc(OC)c1OC (stereo not given),81.4% (inactive),52.2% (inactive),64.3% (inactive),35.8% (inactive),58.3% (inactive),58.5% (inactive),60.3% (inactive),44% (inactive),22.3% (inactive),29% (inactive)
COc1ccc(/C=C/C(=O)c2ccc(NC(=O)CSc3nnc(-c4ccc(OC)c(OC)c4)n3-c3ccccc3)cc2)cc1,74.7% (inactive),66% (inactive),40.5% (inactive),-81.3% (active),101% (inactive),59.9% (inactive),93.5% (inactive),-20.9% (active),10.8% (inactive),-38.2% (active)
O=C(Nc1cc(Nc2ncccc2-c2ncnc3nc[nH]c23)ccc1F)c1cc(C(F)(F)F)cc(C(F)(F)F)c1,-40% (active),20.4% (inactive),16.5% (inactive),-37.4% (active),-16.9% (active),-7.8% (active),-19.1% (active),2.41% (active),-33.6% (active),-21.1% (active)
